The list is not random: actives were taken first. Their share in the collection is about 6.7%.
GDH-TPI counter: GDH-TPI coupled enzyme inhibition counter-screen; GDH-TPI coupled enzyme counterscreen, NADH absorbance; inhibition, % at 4.8 µM; actives 1.2% (n = 360,000); in the data active = inhibition above about 30%;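 note: 0% = DMSO wells and 100% = wells lacking the enzyme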
BoNT A protease: blocks Botulinum neurotoxin A light chain protease; actives 0.17% (n = 360,000); multiplex microsphere protease substrate cleavage, flow cytometry; inhibition, % at 10 µM; note: plate controls were buffer without enzyme for full effect and enzyme alone for no effect
Anthrax LF prot: anthrax lethal factor protease inhibition; multiplex microsphere protease cleavage assay, LF; P15917; inhibition, % at 10 µM; AID 588501; actives 0.12% (n = 360,000); note: plate controls were buffer without enzyme for full effect and enzyme alone for no effect
BoNT F protease: inhibitors of Botulinum neurotoxin F light chain protease; AID 588497; actives 0.22% (n = 360,000); Multiplex microsphere protease cleavage assay, flow cytometry; inhibition, % at 10 µM; in the data active = inhibition above about 35%, passing the limit was not always enough; inconclusive = no clear call, values can overlap the other calls; note: plate controls were buffer without enzyme for full effect and enzyme alone for no effect
Autofluor counter: flagged as autofluorescent in microsphere protease counterscreen. AID 624483. compound autofluorescence counterscreen, microsphere flow cytometry; active compounds read high. fluorescence intensity (no concentration beside the values). actives 3.1% (n = 360,000); in the data active = fluorescence intensity above about 16000; inconclusive = no clear call, values can overlap the other calls
Mtb FBA inh: inhibitors of M. tuberculosis fructose-bisphosphate aldolase; inhibition, % at 1 µM; actives 2.3% (n = 360,000); purified M. tuberculosis FBA, fluorescence read-out; P9WQA3; in the data active = inhibition above about 27%;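 note: 0% = vehicle and 100% = reference inhibitor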
Target sequence (P9WQA3 whole entry, looked up): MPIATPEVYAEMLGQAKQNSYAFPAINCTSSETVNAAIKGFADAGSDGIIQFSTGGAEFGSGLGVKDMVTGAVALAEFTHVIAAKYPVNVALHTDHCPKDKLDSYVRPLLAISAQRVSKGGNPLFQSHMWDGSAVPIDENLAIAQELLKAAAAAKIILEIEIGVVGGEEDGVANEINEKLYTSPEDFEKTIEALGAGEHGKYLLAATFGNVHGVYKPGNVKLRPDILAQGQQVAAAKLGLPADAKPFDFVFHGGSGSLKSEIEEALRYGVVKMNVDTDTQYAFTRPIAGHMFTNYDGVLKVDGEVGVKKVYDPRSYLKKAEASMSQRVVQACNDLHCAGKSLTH
* hit, by the source's call. Cut-off read from the data, not from the text of the source, unless noted: active = inhibition above about 30%; inconclusive = no clear call, values can overlap the other calls; inactive = below that.

What do the screens show for `Cc1ccc(N=Cc2ccc(N(C)C)cc2)cc1`?
GDH-TPI counter: 39*; BoNT A protease: 1; Anthrax LF prot: -8; BoNT F protease: 9; Autofluor counter: 5494; Mtb FBA inh: 0

How did Cc1occc1-c1nc(-c2ccncc2)no1 do in these assays?
GDH-TPI counter: 1; BoNT A protease: 3; Anthrax LF prot: -2; BoNT F protease: 3; Autofluor counter: 21018*; Mtb FBA inh: 2

How did CC(=O)Nc1ccc(S(=O)(=O)N2CCN(CC(O)COc3ccc4ccccc4c3)CC2)cc1 (stereo unspecified) do in these assays?
GDH-TPI counter: -8; BoNT A protease: inconclusive; Anthrax LF prot: -1; BoNT F protease: 2; Autofluor counter: 23688*; Mtb FBA inh: 0

Results for COc1cccc(C(=O)NNC2=CC(=O)CC(C)(C)C2)c1 ?
GDH-TPI counter: 1; BoNT A protease: -1; Anthrax LF prot: -2; BoNT F protease: -4; Autofluor counter: 20933*; Mtb FBA inh: -1

What do the screens show for `COc1cc(OC)c(OC)cc1CNCCNC(=O)c1nonc1N`?
GDH-TPI counter: 6; BoNT A protease: -2; Anthrax LF prot: 1; BoNT F protease: -3; Autofluor counter: 24547*; Mtb FBA inh: 1

How did COCCNC(=O)C(c1ccco1)N(Cc1ccc(OC)cc1)C(=O)Cn1nnc2ccccc21 (stereo unspecified) do in these assays?
GDH-TPI counter: 15; BoNT A protease: 1; Anthrax LF prot: 3; BoNT F protease: 39*; Autofluor counter: 3406; Mtb FBA inh: 3

How did Cc1cc(/C=N/NC(=O)c2ccccc2F)c(C)n1-c1ccccc1 do in these assays?
GDH-TPI counter: 8; BoNT A protease: -1; Anthrax LF prot: -3; BoNT F protease: -3; Autofluor counter: 2619; Mtb FBA inh: 0

Results for c1ccc(-c2nnnn2-c2ccccc2)cc1 ?
GDH-TPI counter: 6; BoNT A protease: -2; Anthrax LF prot: -3; BoNT F protease: -3; Autofluor counter: 4056; Mtb FBA inh: 4

What do the screens show for `O=C(CSc1nnc(-c2cccnc2)n1Cc1ccccc1)N1CCOCC1`?
GDH-TPI counter: 2; BoNT A protease: inconclusive; Anthrax LF prot: 0; BoNT F protease: -4; Autofluor counter: 24649*; Mtb FBA inh: -3

How did CN(c1ccc(C(=O)NCc2ccc3c(c2)OCO3)cc1)S(=O)(=O)c1ccccc1 do in these assays?
GDH-TPI counter: -7; BoNT A protease: -2; Anthrax LF prot: 1; BoNT F protease: -6; Autofluor counter: 4881; Mtb FBA inh: -2

How did Cc1[nH]c(=O)c(C#N)c(C)c1[N+](=O)[O-] do in these assays?
GDH-TPI counter: 8; BoNT A protease: -2; Anthrax LF prot: -8; BoNT F protease: 2; Autofluor counter: 4855; Mtb FBA inh: -3

What do the screens show for `COC(=O)CSc1nnc(CNC(=O)c2ccc(S(=O)(=O)N3CCCCC3)cc2)n1C`?
GDH-TPI counter: 5; BoNT A protease: -1; Anthrax LF prot: 1; BoNT F protease: -4; Autofluor counter: 24100*; Mtb FBA inh: 2

How did CC(C)CNc1nc(NC(C)(C)C)nc(Oc2ccc(=O)[nH]n2)n1 do in these assays?
GDH-TPI counter: 10; BoNT A protease: 0; Anthrax LF prot: 3; BoNT F protease: -1; Autofluor counter: 4466; Mtb FBA inh: 5

What do the screens show for `CC1=CC2=NC(=O)/C(=C/c3cccs3)C(=N)N2O1`?
GDH-TPI counter: 25; BoNT A protease: -4; Anthrax LF prot: -1; BoNT F protease: inconclusive; Autofluor counter: 3313; Mtb FBA inh: -3

Results for O=C(c1ccccc1)c1ncc(C(F)(F)F)cc1Cl ?
GDH-TPI counter: -7; BoNT A protease: -2; Anthrax LF prot: -2; BoNT F protease: -5; Autofluor counter: 20699*; Mtb FBA inh: 0

How did Cc1cc(/C=N/NC(=O)c2ccc(O)cc2)c(C)n1CC(C)C do in these assays?
GDH-TPI counter: 47*; BoNT A protease: 0; Anthrax LF prot: 3; BoNT F protease: -2; Autofluor counter: 3528; Mtb FBA inh: 4

How did Cc1c(C(=O)NCCc2ccccc2)oc2ccccc12 do in these assays?
GDH-TPI counter: 1; BoNT A protease: -3; Anthrax LF prot: -5; BoNT F protease: -8; Autofluor counter: 4842; Mtb FBA inh: 2

How did Cn1c(=O)oc2cc(S(=O)(=O)NCCN3CCCCCC3)ccc21 do in these assays?
GDH-TPI counter: -16; BoNT A protease: inconclusive; Anthrax LF prot: -5; BoNT F protease: -13; Autofluor counter: 21921*; Mtb FBA inh: -2

Results for Cc1ccc(-c2nc3ncccc3o2)cc1NC(=S)NC(=O)c1ccco1 ?
GDH-TPI counter: 0; BoNT A protease: 0; Anthrax LF prot: -2; BoNT F protease: -6; Autofluor counter: 2207; Mtb FBA inh: 2

What do the screens show for `CC(C)C(=O)Nc1cccc(-c2nc3ccccc3o2)c1`?
GDH-TPI counter: 14; BoNT A protease: 0; Anthrax LF prot: 3; BoNT F protease: -8; Autofluor counter: 3408; Mtb FBA inh: 8

What do the screens show for `COc1ccc(CCNC(=O)CSc2nnc(Cn3c(=O)sc4ccccc43)n2C)cc1OC`?
GDH-TPI counter: 5; BoNT A protease: inconclusive; Anthrax LF prot: 0; BoNT F protease: -2; Autofluor counter: 24341*; Mtb FBA inh: -3

Results for Cn1c(C(=O)NCCC2=CCCCC2)cc2c(=O)n3ccccc3nc21 ?
GDH-TPI counter: 4; BoNT A protease: -2; Anthrax LF prot: -18; BoNT F protease: -14; Autofluor counter: 9349; Mtb FBA inh: 114*

Results for CC(=O)OCCOc1nc(NC(C)C)nc(NC(C)C)n1 ?
GDH-TPI counter: -5; BoNT A protease: -1; Anthrax LF prot: 1; BoNT F protease: -5; Autofluor counter: 8121; Mtb FBA inh: -1

Results for Cc1cc2[nH]c(=O)c(=O)[nH]c2cc1S(=O)(=O)N1CCC(C)CC1 ?
GDH-TPI counter: 6; BoNT A protease: 0; Anthrax LF prot: -3; BoNT F protease: -3; Autofluor counter: 5923; Mtb FBA inh: 6

What do the screens show for `O=C(Nc1ccc([N+](=O)[O-])cc1)C1C(c2ccccc2)=C1c1ccccc1`?
GDH-TPI counter: 33*; BoNT A protease: 0; Anthrax LF prot: -2; BoNT F protease: 3; Autofluor counter: 12220; Mtb FBA inh: 3

How did Cc1nnc(SCC(=O)NC2CCC(C)CC2)s1 (stereo unspecified) do in these assays?
GDH-TPI counter: -12; BoNT A protease: 1; Anthrax LF prot: 2; BoNT F protease: 10; Autofluor counter: 4079; Mtb FBA inh: 0

Results for CSc1nnc(-c2ccc(S(=O)(=O)N3CCOCC3)cc2)n1C ?
GDH-TPI counter: -4; BoNT A protease: -2; Anthrax LF prot: 2; BoNT F protease: 21; Autofluor counter: 3730; Mtb FBA inh: 23

Assay outcomes: PubChem BioAssay, several laboratories
